# uPA generation = blocks generation of uPA at the cell surface. Potency, µM (titrated, usually from 38.3 µM), for inactives: top-dose activity change, negative = inhibition, usual class: inhibitors. AID 540303. 330,000 compounds, 0.31% hits. cell surface uPA generation assay, qHTS; active means well fitted inhibition curve with a large enough effect; inconclusive means small, poorly fitted or top-dose-only effect; inactive means no such curve, though single readings can be large or run the other way; tested in mouse RAW 264.7 cells; further: potency means the concentration at half of the fitted maximal effect; on the % scale 0 is the no-effect control and ±100 the full control effect; nearly all actives have a fitted effect of over 55% in size
# ClpP mod = qHTS Assay for Activators of ClpP; ATP-dependent Clp protease proteolytic subunit (Bacillus subtilis (strain 168)), P80244; purified B. subtilis ClpP, FRET peptide cleavage, 20 min; Potency, µM (top dose mostly 57.5 µM), for the others: top-dose activity change, negative = active; 340,000 compounds, 1.9% hits; active means well fitted falling curve with a large enough effect; inconclusive means small, poorly fitted or top-dose-only effect; inactive means no such curve, though single readings can be large or run the other way; further: potency means the concentration at half of the fitted maximal effect; the source files actives as falling curves though it sought activators and does not explain the sign; nearly all actives have a fitted effect of over 65% in size
#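 Buffer: 100 mM Tris/HCl pH8, 100 mM KCl, 0.05% low protease BSA, 2.5% glycerol, 0.01% Tween-20. ClpP 10 microg/mL final; 20 min RT; delta FRET normalized to ADEP and DMSO controls.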
# TCR activator = activators of T cell receptors | primary human leukocytes, anti-CD3, IL-2 HTRF, 48 h | AID 504894 | Potency, µM (titrated, usually from 9.22 µM), without a hit: at the top dose activation of IL-2 secretion, most hits filed as activators | 330,000 tested, under 10 active; further: % of control where 0% means no effect
#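 1) Mix primary human leukocytes, a-CD3 beads and compound. 2) Incubate 48 hr. 3) Add HTRF IL-2 reagents (a-IL-2-K, a-IL-2-d2).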
# Sfp PPTase inh = inhibitors of Bacillus subtilis Sfp phosphopantetheinyl transferase; Biochemical Sfp PPTase activity, qHTS; 310,000 compounds, 3.5% hits; AID 1490; Potency, µM, without a hit: largest response in the series, negative = inhibition, actives largely listed as inhibitors;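 further: the enzyme is Sfp with the accession as filed and its product quenches rhodamine fluorescence; potency means the concentration at half of the fitted maximal effect; 0% = enzyme reaction without inhibitor and -100% = no enzyme wells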
#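 With Hepes-Na pH 7.6 buffer containing 10 mM MgCl2, Sfp (15 nM) modified BHQ-2-YbbR (12.5 uM) using rhodamine-CoA (5 uM). Two reads 30 minutes apart at 525/598 nm yielded each well's rate.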
# Starred values were filed as active, the others as inactive; ? = inconclusive; . = no result shown; [ ] = another dose, or the depositor's remark. A selection: hits, their analogues and other compounds. The true share with any hit is near 4.2%. Unless noted, the call rests on the fitted dose curve; in most records, active means well fitted curve in the direction sought with a large enough effect; inconclusive means small, poorly fitted or top-dose-only effect, or another doubt; inactive means no such curve, though single readings can be large; an effect the other way counts as inactive or inconclusive.
SMILES,uPA generation,ClpP mod,TCR activator,Sfp PPTase inh
Cc1cc(C(=O)CCl)c(C)n1CCc1ccc(Cl)cc1,-15.5%,.,.,-29.7%
N#Cc1ccc(NC(=S)N2CCC3CC2c2cc(-c4ccc5c(c4)OCO5)ccc23)cc1 (configuration not stated),.,1.5%,.,.
O=C1CN(c2ccccc2)C(=S)N1C(=O)c1ccccc1,-3.3%,.,5.8%,50.1µM*
CCCCOc1ccc(CC(=O)N(C)OC)cc1,.,0.8%,.,.
COc1ccc(-c2nc(C#N)c(N3CCCCCC3)o2)cc1OC,3.3%,47.2%,-6.6%,-14.9%
Cc1cccc(-c2nnc(SCCOc3ccc4c(C)cc(=O)oc4c3)o2)c1,-5.7%,10µM*,-9.2%,0.9%
Cc1ccc2nc3c(cc(C#N)c(=O)n3-c3nccs3)c(=O)n2c1,2.0%,2.51µM*,2.4%,-14.7%
CC(C)(C)c1ccc(/C=C/C(=O)NC2=NCCS2)cc1,2.4%,-9.2%,4.1%,1.1%
O=c1[nH]nc(N/N=C/c2ccc(Cl)cc2Cl)c(=O)[nH]1,-5.6%,-2.1%,-0.8%,56.2µM*
CCOc1ccc(-c2c(C)nn3c(C)c(C(=O)NCCc4ccccc4)cnc23)cc1OCC,.,2.3%,.,.
CC(=O)C1C(=O)c2c(cccc2[N+](=O)[O-])C1=Nc1cccc(Cl)c1 (configuration not stated),-2.8%,-0.7%,0.1%,56.2µM*
COc1cc(/C=N/NC(=S)NCCN2CCOCC2)ccc1O,2.2%,-19.0%,3.8%[46.1 µM],50.1µM*
Cn1c(SCC(=O)Nc2nccs2)nnc1-c1ccc(S(=O)(=O)N2CCCC2)cc1,.,-2.6%,-15.7%,19.2%
O=C(c1ccc(Cl)cc1Cl)n1nnc2ccccc21,.,.,.,-18.1%
O=C(CN1C(=O)CCC1=O)Nc1nc(-c2ccccn2)cs1,?,-10.1%,-10.5%,50.1µM*
Cc1ccc(-n2c(N)c(C(=O)N3CCCCC3)sc2=S)cc1,2.4%,0.8%,1.5%,44.7µM*
Cc1cccc(CS(=O)(=O)c2nnc([C@H](Cc3ccccc3)NC(=O)OC(C)(C)C)o2)c1,.,0.6%,.,17.8µM*
N#Cc1cnn2c(-c3ccccc3)ccnc12,-1.4%,25.1µM*,1.3%,2.7%
C/C(CC(=O)Nc1ccc(Cl)cc1C(F)(F)F)=N\NC(N)=S,5.2%,.,3.6%,44.7µM*
CC(=O)N[C@@H]1C(O[C@H]2O[C@H](C(=O)O)C(O)[C@H](O)[C@H]2O)[C@H](O)[C@@H](CO)O[C@H]1O[C@@H]1C(C(=O)O)O[C@@H](O[C@H]2[C@H](O)[C@@H](CO)OC(O)[C@@H]2NC(C)=O)[C@H](O)[C@H]1O (some centres not stated),.,.,.,25.5%
COc1ccccc1CNC(=O)CCC(=O)N1Cc2ccccc2Oc2ncccc21,.,1.2%,.,.
O=C(Cc1c(Cl)cccc1Cl)OCc1ccccn1,-1.1%,.,2.4%,13.0%
CCN1C(=O)/C(=C2\C=Cc3ccccc3N2CC)OC1=S,-3.0%,-5.6%,0.2%,.
COc1cc2c(NC3CCN(C)CC3)nc(N3CCCN(C)CC3)nc2cc1OCCCN1CCCCC1,.,3.2%,.,.
Cc1cc(C)c2c(=O)n(CC(=O)Nc3cccc(Cl)c3C)sc2n1,3.0%,-9.9%,2.3%,2.51µM*
SMILES,uPA generation,ClpP mod,TCR activator,Sfp PPTase inh
COc1cccc2sc(Nc3nnc(-c4ccccc4Cl)o3)nc12,?,?,2.3%[46.1 µM],-0.7%
Cc1ccc(C[C@H](C(=O)O)N2C(=O)c3ccc(C(=O)O)cc3C2=O)cc1,.,.,.,0.3%
CC[C@H](C)[C@H](NC(=O)[C@H](C)NC(=O)[C@H](Cc1cnc[nH]1)NC(=O)[C@@H]1CCCN1C(=O)CNC(=O)[C@H](CC(C)C)NC(=O)[C@H](CC(C)C)NC(=O)[C@H](Cc1ccc(O)cc1)NC(=O)CNC(=O)[C@H](C)NC(=O)[C@H](CO)NC(=O)[C@H](CC(N)=O)NC(=O)[C@H](CC(C)C)NC(=O)[C@@H](NC(=O)[C@H](Cc1c[nH]c2ccccc12)NC(=O)CN)[C@@H](C)O)C(=O)O,.,.,.,-10.7%
Cc1cc(=O)oc2cc(OCC(=O)OCC(=O)Nc3ccc(C(N)=O)cc3)ccc12,-0.7%,.,1.9%,15.9%
Cn1c(=O)[nH]c(=O)c2c1[nH]c(=S)n2Cc1ccc(Cl)cc1,-8.9%,-1.6%,-2.2%,8.91µM*
O=C(CCC(=O)N1CCN(C2CCCCC2)CC1)Nc1nnc(C(F)(F)F)s1,-2.5%,12.6µM*,-4.6%,19.2%
O=C(Nc1nc2cc(Cl)ccc2s1)C1CCCN(S(=O)(=O)c2cccc3cccnc23)C1 (configuration not stated),12.6µM*,-8.9%,-1.4%,6.7%
Cc1nn(-c2ccccc2)cc1/C=N/NC(N)=S,-3.2%,-1.4%,10.5%,25.3%
CCc1ccc2c(CN3CCN(S(=O)(=O)c4ccccc4F)CC3)cc(=O)oc2c1,-8.5%,.,0.1%,.
O=C(O)c1cc(Cl)c2c(c1)[C@@H]1C=CC[C@@H]1[C@H](c1ccc(S(=O)(=O)N3CCOCC3)cc1)N2,12.2%,-2.1%,3.9%[46.1 µM],?
Cc1nnc(N2C(=O)c3oc4ccccc4c(=O)c3C2c2ccc(F)cc2)s1 (configuration not stated),.,-2.7%,.,.
COc1ccc(CCC(=O)NNC(=O)Nc2cccc(Cl)c2)cc1,-5.4%,-0.5%,-5.7%,12.3%
CCCn1nnc(NC(=S)NC(=O)/C=C/c2ccco2)n1,0.7%,.,-0.4%,56.2µM*
CCCCCCC1Cc2cc(OC)c(OC)cc2C(C(C(=O)OCC)C(=O)OCC)O1 (configuration not stated),.,.,.,4.0%
FC(F)(F)c1cc(NC(=S)Nc2ccc3cc4ccccc4cc3c2)cc(C(F)(F)F)c1,.,.,.,-24.6%
Cc1ccc(S(=O)(=O)NCC(=O)OC(C)C(=O)NC(=O)NC2CCCCC2)cc1C (configuration not stated),-2.1%,0.9%,1.6%,.
C/C(=N\NC(=O)Cc1csc(N2CCOCC2)n1)c1ccccc1,-0.7%,-0.9%,-0.8%,-8.7%
OC1=C(O)c2nc3cc(F)ccc3nc21,7.6%,-2.1%,-0.3%,39.8µM*
CC(=O)c1cc2c(cc1N(C(=O)c1ccco1)C(C(=O)NC1CCCC1)c1ccccc1F)OCO2 (configuration not stated),.,-0.4%,4.8%,13.5%
O=S(=O)(Nc1ccccc1)c1ccc(-c2csnn2)cc1,0.9%,.,1.8%,-2.1%
CC[C@]12c3[nH]c4ccc(Cl)cc4c3CCN1C(=O)[C@@H](CC(=O)NC/C=C(\C)CCC=C(C)C)C[C@@H]2C(=O)N1CCN(C(=O)C2CC2)CC1,?,1.4%,1.7%[46.1 µM],.
Cc1ccc(S(=O)(=O)/N=C(/c2ccc(F)cc2)N2CCCCC2)cc1,14.7%,31.6µM*,0.1%[46.1 µM],1.3%
COc1ccc(Oc2nc(-c3ccccn3)nc3ccccc23)cc1,-17.8%,0.5%,11.1%,39.8µM*
CC(=O)Nc1ccc(S(=O)(=O)N(C)CC(=O)OCC(=O)NNC(=O)c2ccccc2F)cc1,1.7%,11.2µM*,-4.3%,.
O=S(=O)(NCCCCCCc1ccccc1)c1cccc2c(Cl)cccc12,.,.,.,-15.8%
SMILES,uPA generation,ClpP mod,TCR activator,Sfp PPTase inh
Cc1cccc(N2C(=O)CC(Sc3nc(-c4ccccc4)c4cc(Cl)ccc4n3)C2=O)c1 (configuration not stated),-7.6%,28.2µM*,5.4%,12.7%
CN(C)c1ncc(CN2CCC(CO)(CCCc3ccccc3)CC2)s1,0.1%,-3.4%,2.9%,-4.2%
CCc1ccc(/C([O-])=C(/C(=S)NCCN2CCOCC2)[n+]2ccccc2)cc1,-10.3%,-4.3%,5.6%,44.7µM*
Cc1ccccc1NC(=O)N(O)C1(C#N)CCCCC1,6.2%,31.6µM*,7.6%,.
Cc1ccc(/C(=N\O)c2oc3c(C)c4oc(=O)cc(C)c4cc3c2C)cc1,-4.3%,25.1µM*,-1.9%[46.1 µM],5.8%
Cc1cccc(-n2cnc(C(=O)O)c2)n1,8.3%,.,-5.5%,56.2µM*
